Results published in PubChem BioAssay AID1159580 (chemical genetic matrix, 2015).
Where “and” joins values, the source holds several entries; their conditions need not be identical. Identical values can stand only once. Among all 5,500 compounds or so, about 2,000 (36%) were called active. Inconclusive results (about 18%) are left out. Cut-off read from the data, not from the text of the source: active = normalized growth mostly below about 0.91 (no sharp cut-off); inconclusive = no clear call, values can overlap the other calls; inactive = mostly above about 0.92. This is one part of the list.

Assay: chemical genetic growth profiling, strain panel (AID 1159580);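 note: tested at 20 µM; growth read once vehicle control cultures reached saturation at 30 °C; 1 = growth at the plate median or of vehicle wells; lower values mean less growth of the strain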
Conditions: S. cerevisiae deletion strains, growth OD

Measured: normalized growth

CC[C@@]1(O)C[C@H](O[C@H]2C[C@H](N(C)C)[C@H](O)[C@H](C)O2)c2c(cc3c(c2O)C(=O)c2c(O)cccc2C3=O)[C@H]1C(=O)OC
inactive: locus YBR021W, strain FUR4, stronger effect = lower value 1.06 | locus YBR171W, strain sec66, stronger effect = lower value 0.994 | locus YBR229C, strain ROT2, stronger effect = lower value 0.942 | locus YBR279W, strain paf1, stronger effect = lower value 0.94 | locus YCL069W, strain vba3, stronger effect = lower value 0.972 | locus YCR088W, strain abp1, stronger effect = lower value 0.946 | locus YDL005C, strain med2, stronger effect = lower value 0.967 | locus YDL040C, strain nat1, stronger effect = lower value 0.955 | locus YDR001C, strain nth1, stronger effect = lower value 0.944 | locus YDR069C, strain doa4, stronger effect = lower value 0.908 | locus YDR150W, strain NUM1, stronger effect = lower value 0.945 | locus YDR297W, strain sur2, stronger effect = lower value 0.928 | locus YDR334W, strain swr1, stronger effect = lower value 0.959 | locus YEL003W, strain gim4, stronger effect = lower value 0.924 | locus YEL037C, strain rad23, stronger effect = lower value 0.944 | locus YEL061C, strain CIN8 (second series), stronger effect = lower value 0.949 | locus YER016W, strain bim1, stronger effect = lower value 0.925 | locus YER110C, stronger effect = lower value 0.921 | locus YER111C, strain swi4, stronger effect = lower value 0.989 | locus YER155C, strain BEM2 (second series), stronger effect = lower value 0.931 | locus YER155C, strain BEM2, stronger effect = lower value 0.944 | locus YGL078C, strain dbp3, stronger effect = lower value 0.928 | locus YGL167C, strain pmr1, stronger effect = lower value 0.963 | locus YGL173C, strain kem1, stronger effect = lower value 0.913 | locus YGL227W, strain vid30, stronger effect = lower value 0.959 | locus YGR078C, strain PAC10, stronger effect = lower value 0.905 | locus YGR252W, strain gcn5, stronger effect = lower value 1.06 | locus YHR013C, strain ard1, stronger effect = lower value 1.01 | locus YHR079C, strain IRE1, stronger effect = lower value 0.981 | locus YHR142W, strain chs7, stronger effect = lower value 0.882 | locus YJL129C, strain trk1, stronger effect = lower value 1.08 | locus YJL154C, strain vps35, stronger effect = lower value 0.95 | locus YJL187C, strain SWE1 (second series), stronger effect = lower value 0.871 | locus YJR066W, strain TOR1, stronger effect = lower value 0.879 | locus YKL009W, strain mrt4, stronger effect = lower value 0.897
active: locus YAL021C, strain ccr4, stronger effect = lower value 0.653 | locus YAL026C, strain drs2, stronger effect = lower value 0.883 | locus YAL030W, strain snc1, stronger effect = lower value 0.907 | locus YBL061C, strain skt5, stronger effect = lower value 0.891 | locus YBR009C, strain hhf1, stronger effect = lower value 0.783 | locus YBR023C, strain chs3, stronger effect = lower value 0.899 | locus YBR231C, strain swc5, stronger effect = lower value 0.823 | locus YCL011C, strain gbp2, stronger effect = lower value 0.867 | locus YCL016C, strain dcc1, stronger effect = lower value 0.704 | locus YCL029C, strain bik1, stronger effect = lower value 0.854 | locus YDL035C, strain GPR1, stronger effect = lower value 0.797 | locus YDL074C, strain BRE1, stronger effect = lower value 0.765 | locus YDL101C, strain DUN1, stronger effect = lower value 0.786 | locus YDL185W, strain tfp1, stronger effect = lower value 0.853 | locus YDL192W, strain arf1, stronger effect = lower value 0.666 | locus YDR101C, strain arx1, stronger effect = lower value 0.8 | locus YDR137W, strain rgp1, stronger effect = lower value 0.631 | locus YDR159W, strain sac3, stronger effect = lower value 0.73 | locus YDR162C, strain NBP2, stronger effect = lower value 0.595 | locus YDR195W, strain ref2 1.73 [resistant] | locus YDR318W, strain mcm21, stronger effect = lower value 0.866 | locus YDR335W, strain msn5, stronger effect = lower value 0.908 | locus YDR388W, stronger effect = lower value 0.847 | locus YDR392W, strain spt3, stronger effect = lower value 0.676 | locus YDR502C, strain sam2, stronger effect = lower value 0.812 | locus YEL061C, strain CIN8, stronger effect = lower value 0.879 | locus YER015W, strain faa2, stronger effect = lower value 0.869 | locus YER167W, strain BCK2, stronger effect = lower value 0.884 | locus YFR010W, strain ubp6, stronger effect = lower value 0.887 | locus YGL086W, strain mad1, stronger effect = lower value 0.816 | locus YGL240W, strain doc1, stronger effect = lower value 0.788 | locus YGL248W, strain PDE1, stronger effect = lower value 0.88 | locus YGL253W, strain hxk2, stronger effect = lower value 0.792 | locus YGR135W, strain pre9, stronger effect = lower value 0.875 | locus YHR027C, strain rpn1, stronger effect = lower value 0.785 | locus YHR079C, strain IRE1 (second series), stronger effect = lower value 0.89 | locus YHR094C, strain hxt1, stronger effect = lower value 0.92 | locus YHR129C, strain ARP1, stronger effect = lower value 0.886 | locus YHR200W, strain rpn10, stronger effect = lower value 0.788 | locus YIL066C, strain RNR3, stronger effect = lower value 0.79 | locus YIL073C, strain SPO22, stronger effect = lower value 0.538 | locus YIL125W, strain kgd1, stronger effect = lower value 0.918 | locus YIR030C, strain dcg1, stronger effect = lower value 0.871 | locus YJL092W, strain hpr5, stronger effect = lower value 0.804 | locus YJL095W, strain BCK1 (second series), stronger effect = lower value 0.886 | locus YJL115W, strain asf1, stronger effect = lower value 0.507 | locus YJL134W, strain LCB3, stronger effect = lower value 0.924 | locus YJL164C, strain tpk1, stronger effect = lower value 0.867 | locus YJL166W, strain qcr8, stronger effect = lower value 0.85 | locus YJL168C, strain set2, stronger effect = lower value 0.863 | locus YJR043C, strain POL32, stronger effect = lower value 0.722
0.899 (active) and 0.963 (inactive): locus YHR030C, strain SLT2, stronger effect = lower value
0.776 (active) and 0.954 (inactive): locus YJL095W, strain BCK1, stronger effect = lower value
